# Assay results taken from the supplement of paper PMC6555819.
# Columns and labels:
# Experiment in all cases: PBM binding z-score (relative to random genomic background probes); higher = stronger binding; sequences stand for … in GC…GCGATTGACAGCGTAGAATGAAGG
# [1] = system: FXR:RXRa (NR concentration 270 nM, RXRa partner concentration 90 nM)
# In short: (§1)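 Binding buffer was PBS pH 7.4 with 2% milk, 0.02% Triton X-100, 1 mM DTT, 0.2 mg/mL BSA and 0.4 mg/ml salmon testes DNA. In it, ligand-free nuclear receptor dimers were incubated 1 h on custom Agilent 4×180K protein-binding microarrays carrying double-stranded probes. Antibodies against each partner (one per run) detected binding, and z-scores were calculated against random background probes after regression normalization of scanned fluorescence.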
# [2] = system: LXRa:RXRa (NR concentration 270 nM, RXRa partner concentration 90 nM)
# In short: as §1
# [3] = system: LXRa homodimer (NR concentration 270 nM)
# In short: as §1
# [4] = system: LXRb:RXRa (NR concentration 270 nM, RXRa partner concentration 90 nM)
# In short: as §1
# [5] = system: LXRb homodimer (NR concentration 270 nM)
# In short: as §1
# [6] = system: PPARa:RXRa (NR concentration 270 nM, RXRa partner concentration 90 nM)
# In short: as §1
# [7] = system: PPARg:RXRa (NR concentration 180 nM, RXRa partner concentration 90 nM)
# In short: as §1
# [8] = system: PPARg:RXRa 270nM:90nM, anti-RXR (NR concentration 270 nM, RXRa partner concentration 90 nM)
# In short: as §1
# [9] = system: PPARg:RXRa 30nM:10nM, anti-RXR (NR concentration 30 nM, RXRa partner concentration 10 nM)
# In short: as §1
# [10] = system: PPARg:RXRa 90nM:30nM, anti-RXR (NR concentration 90 nM, RXRa partner concentration 30 nM)
# In short: as §1
Sequence,PBM binding z-score [1],PBM binding z-score [2],PBM binding z-score [3],PBM binding z-score [4],PBM binding z-score [5],PBM binding z-score [6],PBM binding z-score [7],PBM binding z-score [8],PBM binding z-score [9],PBM binding z-score [10]
CCTACTGGGCCAAAATGGTCATTGATGCCGATAA,-0.236,-0.291,-0.317,-0.55,-0.875,0.318,0.666,0.897,-0.124,0.804
AATACAGGGTCATCGTAGGCCAGAGTACGCACAG,7.52,6.07,2.44,4.7,1.5,5.73,6.55,6.09,2.58,4.87
CCTACTGGGCCAAGGTCGTTGATCAGTCAAAGCA,0.16,0.0412,-0.352,0.25,-0.992,1.56,1.7,2.33,0.177,1.6
ACTAGCAGGCCAAGTTTGGGTCCCTCAAACAAAG,-0.607,-0.657,-0.583,-0.842,-0.875,-0.286,-0.709,-0.928,-1.06,-1.05
TCGAGTAGGTTACCAAAGGGGCATTCAGCTTTCT,0.363,3.05,-0.577,1.61,-0.557,1.41,0.576,1.33,0.963,1.22
ATCGAAAGGTCCTGAGGTGAGTATACAGAAAGGC,0.12,0.275,-0.698,0.248,-0.388,1.21,0.686,0.415,0.534,1.08
CCAGACAGGTGAGAGGGTAACTCAGCCTCGATTA,0.0104,0.0679,-0.0244,0.043,-0.609,1.65,1.99,2.94,0.655,2.18
TAGCCTACGTCATGGGCCAGTATACCACGCGAAC,-0.49,-0.556,-0.342,-0.379,-0.666,-0.649,0.599,-0.711,-0.624,-0.961
TCGAGTGGGTTAGGGGCATTCAGAATGGCGTCGA,0.437,0.401,0.0912,1.41,0.759,1.46,0.402,1.73,0.9,1.31
AATAGAGGGTCATCGTAGGCCAGAGTACGCACAG,6.8,6.19,1.56,3.89,0.604,5.5,5.46,5.11,2.13,3.89
TGTCAAAGTTCAAAGGTAACGTAGGTATCCACAC,6.64,6.44,4.15,4.46,1.58,5.79,8.31,7.65,4.86,7.25
CCGACTGGGGCATAAGGTTACCATTAGCCAGCCC,0.294,0.416,-0.399,0.617,-1.38,1.85,2.02,3.12,0.689,2.57
CCGGCTGGGGCAAAGGTTACCATACTCAGTACGA,1.59,1.59,-0.197,2.03,-1.05,4.48,8.25,7.31,6.14,7.57
CGTCCAAGGTCAGAGAAGTCAGTGAATGCCGAGT,4.48,2.9,0.222,2.17,-0.0616,3.73,1.89,2.54,0.704,1.5
TAGCCTAGGCCAGATCGGGCCAGTATACGCTATA,-0.616,-1.17,-0.865,-1.22,-1.15,-1.12,0.0311,-1.24,-0.873,-1.05
GTACCAATGTGAATAGGTCGTTGATGAGTAGGCG,-0.0565,-0.171,-0.443,-0.196,-0.467,0.275,0.47,-0.162,-0.118,-0.255
CCTACTGGGCCAAGGTCATTGAACAGTCAAAGCA,3.08,3.2,0.814,3,-0.34,4.19,4.25,4.55,1.68,3.73
TCTTGTAGATCACTAGAGGTTAAGAAAGTGCGCT,0.684,5.11,1.63,2.67,0.128,1.88,-0.00284,1.73,2.56,2.22
GTACCAAAGTGAATAGGTCGTTGATGAGTAGGCG,-0.437,-0.179,0.178,-0.156,-0.573,0.468,0.56,0.234,0.0456,-0.0827
GCGTCTGGGGCAAAGCAGGTTACCATAAGGTTGG,0.56,0.162,-0.429,0.26,-0.82,1.26,0.532,0.46,-0.355,0.0417
AGTCAAAGCTCACTAGGTAACGTAAGATTCAGCT,-0.693,-0.67,-0.464,-0.615,-0.437,0.637,0.855,0.165,0.0714,-0.118
TATACAGGGTCAAAGGCCTGAGTACGAATGTCGA,7.13,6.36,2.31,4.5,2.28,5.81,6.92,6.47,3.45,5.74

Sequence,PBM binding z-score [1],PBM binding z-score [2],PBM binding z-score [3],PBM binding z-score [4],PBM binding z-score [5],PBM binding z-score [6],PBM binding z-score [7],PBM binding z-score [8],PBM binding z-score [9],PBM binding z-score [10]
TATACAGGGTCAAAGGCAAGAGTACGAATGTCGA,6.51,6.12,2.15,4.62,2.67,5.97,7.76,6.96,4.69,6.75
AATACAGGGTCACTAGGCCATAGTAGGTACGAAT,5.83,4.98,1.02,4,0.913,6.01,8.68,6.76,3.65,5.88
CGAACGAGGGCATGAGTTGAAAGCAAATGCCGAT,0.434,0.165,-0.523,0.0977,-0.959,1.85,1.37,1.83,0.552,1.12
ATCTCCAGGTAAAAGTTCAGTGAATCCCGAGGAT,1.06,1.58,1.65,1.15,0.946,3.5,5.76,6.62,6.15,7.28
GCGACTGGGGCATCAGCCGGTTACCATAACTTAA,-0.764,-0.553,-0.599,-0.35,-1.65,0.18,0.552,0.636,-0.73,-0.0776
AATACAGGGTCATCGTAGGCCAGAGAACGCACAG,7.44,6.64,2.11,4.8,1.09,6.16,7.11,6.17,2.74,5.08
AGAACGAGGGCAATGACTTGATAGCACGGGTGGC,0.827,0.481,-0.243,-0.0938,-0.458,1.43,1.71,0.813,0.00433,0.55
TCTCGGAGGACACGAAAGGTCAGAGTTCGACATC,3.3,4.16,4.17,3.5,0.134,3.71,1.72,3.4,2.89,3.12
ACTTACGGGTCAACGAGGTTAGAGCACGCGTATA,6.72,4.76,0.422,3.9,0.261,5.57,5.52,5.72,2.15,4.13
ACAGACAGGTGAGTGACGGTAACTCAGCTGGACG,-0.187,-0.0958,-0.572,-0.393,-0.746,-0.129,0.633,0.0382,-0.358,-0.388
TCTTGTCGATCAAGCAGGTTAAGAAAGCCTGAGT,-0.117,0.258,-0.542,0.373,-0.662,0.754,-0.443,1.21,2.65,1.95
TCTCGGAGGACACGAAGGTCAGGGCTTTCCAGAG,1.55,1.29,0.139,1.17,-0.91,2.13,0.576,1.75,2.15,1.9
CCTATTAGTTGACCATAAGGGCAAACGAAGCTCG,1.04,0.336,0.545,0.644,0.599,0.695,0.426,0.45,0.0598,0.284
TCTTGTAGATTAAAGGTTAAGAAAGCCGAAGCCT,1.25,1.98,0.568,1.82,0.134,3.56,5.78,6.6,6.85,7.33
CCAACTAGGTCAAGAGGTCAAAGTCCGCTTCCCG,6.96,6.55,6.26,5.47,1.76,6.42,9.41,7.99,6.27,8.1
AATACCGGGTCATCGTAGGCCAGAGTACGCACAG,6.17,5.51,1.68,3.93,0.968,5.4,5.83,5.07,2.01,3.89
TCATATAGGTAAGGGTGAAAGTCGAACGATATGA,0.857,0.803,-0.00999,0.694,-0.563,2.47,2.7,3.29,3.87,3.72
ATCTCTAGGTAACCAAGTTCAGTGTATGCCGAAC,0.4,0.852,0.996,0.524,0.803,1.06,0.577,0.99,0.331,0.721
ATCGAAAGGTCGACGGGGTGAGTATACACCGTTT,4.95,3.54,0.287,3.23,0.368,4.57,3,3.48,0.859,2.28
AGTCAAAGTCCACTAGGTAACGTAAGATTCAGCT,-0.195,-0.249,-0.162,-0.0956,0.0347,0.0628,0.58,0.278,0.0579,0.146
CCGACTGGGGCAAGGTTAGCATAACGCACAGCCA,-0.312,-0.11,-0.322,-0.208,-1.24,1.23,2.6,3.06,0.844,2.39
CCGACTGTGGCAAAGGTTACCATACTCAGTACGA,0.857,1.38,0.228,1.73,-0.558,4.03,8.41,7.91,6.78,8.43
